Reference: ChEMBL document CHEMBL1961873, “Compounds: GSK PKIS; Assays: Nanosyn kinase panel” (2012)

Assays:
[1] = biological target: Serine/threonine-protein kinase 26 (Homo sapiens) (UniProt Q9P289); details: at 1 µM;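 also: mean inhibition of MST4 kinase activity, reported from the GSK PKIS inhibitor-set screening panel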
[2] = biological target: Serine/threonine-protein kinase PAK 1 (Homo sapiens) (UniProt Q13153); details: at 0.1 µM
[3] = biological target: Serine/threonine-protein kinase PAK 1 (Homo sapiens) (UniProt Q13153); details: at 1 µM
[4] = biological target: Serine/threonine-protein kinase PAK 2 (Homo sapiens) (UniProt Q13177); details: at 0.1 µM
[5] = biological target: Serine/threonine-protein kinase PAK 2 (Homo sapiens) (UniProt Q13177); details: at 1 µM
[6] = biological target: Serine/threonine-protein kinase PAK 3 (Homo sapiens) (UniProt O75914); details: at 0.1 µM
[7] = biological target: Serine/threonine-protein kinase PAK 3 (Homo sapiens) (UniProt O75914); details: at 1 µM
[8] = biological target: Serine/threonine-protein kinase PAK 5 (Homo sapiens) (UniProt Q9P286); details: at 0.1 µM
[9] = biological target: Serine/threonine-protein kinase PAK 5 (Homo sapiens) (UniProt Q9P286); details: at 1 µM
[10] = biological target: Serine/threonine-protein kinase PAK 6 (Homo sapiens) (UniProt Q9NQU5); details: at 0.1 µM;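 also: mean PAK6 inhibition reported from the GSK PKIS screen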
Chain of Serine/threonine-protein kinase PAK 6 (Homo sapiens) (Q9NQU5 whole entry, looked up): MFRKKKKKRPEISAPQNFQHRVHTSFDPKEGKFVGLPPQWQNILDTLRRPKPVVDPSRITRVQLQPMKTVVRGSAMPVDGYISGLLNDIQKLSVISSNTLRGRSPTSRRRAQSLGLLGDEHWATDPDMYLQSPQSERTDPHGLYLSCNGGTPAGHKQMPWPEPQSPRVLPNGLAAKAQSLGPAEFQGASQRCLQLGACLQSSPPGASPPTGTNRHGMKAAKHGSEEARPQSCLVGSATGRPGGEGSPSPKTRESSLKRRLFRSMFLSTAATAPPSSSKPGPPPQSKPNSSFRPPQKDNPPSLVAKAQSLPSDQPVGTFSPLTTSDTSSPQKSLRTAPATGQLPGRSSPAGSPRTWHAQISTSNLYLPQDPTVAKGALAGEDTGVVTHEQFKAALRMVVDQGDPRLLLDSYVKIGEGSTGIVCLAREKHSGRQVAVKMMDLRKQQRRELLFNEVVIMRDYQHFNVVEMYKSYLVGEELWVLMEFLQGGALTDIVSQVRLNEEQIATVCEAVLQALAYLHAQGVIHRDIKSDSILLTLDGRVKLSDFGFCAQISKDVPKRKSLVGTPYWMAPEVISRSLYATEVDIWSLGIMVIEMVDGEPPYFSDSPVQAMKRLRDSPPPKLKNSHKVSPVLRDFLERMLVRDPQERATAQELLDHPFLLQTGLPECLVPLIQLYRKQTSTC

Chain of Serine/threonine-protein kinase 26 (Homo sapiens) (Q9P289 2-416 limits assumed): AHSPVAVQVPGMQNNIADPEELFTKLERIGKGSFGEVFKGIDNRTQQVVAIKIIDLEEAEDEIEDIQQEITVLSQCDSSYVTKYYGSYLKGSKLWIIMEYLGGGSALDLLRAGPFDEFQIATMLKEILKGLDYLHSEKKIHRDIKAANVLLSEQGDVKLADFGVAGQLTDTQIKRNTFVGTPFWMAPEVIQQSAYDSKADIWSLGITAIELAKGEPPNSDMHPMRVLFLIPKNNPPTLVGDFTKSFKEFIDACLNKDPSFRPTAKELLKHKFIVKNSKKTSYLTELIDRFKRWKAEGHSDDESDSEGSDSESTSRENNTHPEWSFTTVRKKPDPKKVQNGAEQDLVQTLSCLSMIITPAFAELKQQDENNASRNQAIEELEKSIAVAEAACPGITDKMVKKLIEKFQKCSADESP
Chain of Serine/threonine-protein kinase PAK 2 (Homo sapiens) (Q13177 whole entry): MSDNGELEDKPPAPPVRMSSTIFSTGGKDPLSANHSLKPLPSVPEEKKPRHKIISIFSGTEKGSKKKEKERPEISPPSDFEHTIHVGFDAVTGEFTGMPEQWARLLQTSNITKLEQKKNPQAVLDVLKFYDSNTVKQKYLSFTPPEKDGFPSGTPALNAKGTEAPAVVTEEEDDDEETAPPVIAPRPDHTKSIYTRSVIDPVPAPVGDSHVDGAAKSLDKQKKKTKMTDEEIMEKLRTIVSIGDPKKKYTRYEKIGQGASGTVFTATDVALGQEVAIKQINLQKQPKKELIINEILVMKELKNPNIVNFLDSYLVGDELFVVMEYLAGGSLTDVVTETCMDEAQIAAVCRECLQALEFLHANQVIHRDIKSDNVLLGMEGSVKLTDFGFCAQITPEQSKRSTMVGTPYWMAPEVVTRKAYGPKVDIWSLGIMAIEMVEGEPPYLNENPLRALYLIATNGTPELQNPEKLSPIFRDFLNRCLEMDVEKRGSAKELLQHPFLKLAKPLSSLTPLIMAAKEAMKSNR
Chain of Serine/threonine-protein kinase PAK 3 (Homo sapiens) (O75914 whole entry, looked up): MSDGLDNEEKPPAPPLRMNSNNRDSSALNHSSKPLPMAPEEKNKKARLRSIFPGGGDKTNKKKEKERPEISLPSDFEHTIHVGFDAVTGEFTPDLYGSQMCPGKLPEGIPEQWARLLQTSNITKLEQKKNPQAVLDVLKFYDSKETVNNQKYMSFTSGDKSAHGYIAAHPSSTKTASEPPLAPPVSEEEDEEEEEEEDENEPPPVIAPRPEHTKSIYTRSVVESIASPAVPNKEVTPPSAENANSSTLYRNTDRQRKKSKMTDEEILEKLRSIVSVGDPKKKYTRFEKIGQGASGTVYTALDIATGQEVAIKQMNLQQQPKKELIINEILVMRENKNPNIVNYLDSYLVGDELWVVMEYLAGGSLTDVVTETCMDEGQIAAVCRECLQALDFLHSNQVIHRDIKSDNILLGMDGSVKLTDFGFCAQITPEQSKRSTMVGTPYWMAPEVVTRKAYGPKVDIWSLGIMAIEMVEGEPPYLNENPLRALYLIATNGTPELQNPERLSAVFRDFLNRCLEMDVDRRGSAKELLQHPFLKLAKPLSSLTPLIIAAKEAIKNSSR
Chain of Serine/threonine-protein kinase PAK 1 (Homo sapiens) (Q13153 whole entry): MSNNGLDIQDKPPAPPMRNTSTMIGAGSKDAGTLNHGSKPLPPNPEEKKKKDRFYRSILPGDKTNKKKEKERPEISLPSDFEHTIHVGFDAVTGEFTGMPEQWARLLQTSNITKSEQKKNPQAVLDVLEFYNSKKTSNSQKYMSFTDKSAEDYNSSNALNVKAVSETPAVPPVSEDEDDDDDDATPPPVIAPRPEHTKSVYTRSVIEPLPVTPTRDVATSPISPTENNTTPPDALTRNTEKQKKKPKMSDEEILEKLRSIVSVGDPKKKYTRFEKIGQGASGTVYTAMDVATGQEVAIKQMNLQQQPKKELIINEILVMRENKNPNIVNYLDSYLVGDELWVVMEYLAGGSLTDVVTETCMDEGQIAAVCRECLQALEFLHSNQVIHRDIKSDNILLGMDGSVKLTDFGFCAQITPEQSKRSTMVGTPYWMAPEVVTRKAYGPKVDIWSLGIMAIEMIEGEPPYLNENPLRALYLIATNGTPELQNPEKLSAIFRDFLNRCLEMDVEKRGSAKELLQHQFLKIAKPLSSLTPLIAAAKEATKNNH
Chain of Serine/threonine-protein kinase PAK 5 (Homo sapiens) (Q9P286 whole entry, looked up): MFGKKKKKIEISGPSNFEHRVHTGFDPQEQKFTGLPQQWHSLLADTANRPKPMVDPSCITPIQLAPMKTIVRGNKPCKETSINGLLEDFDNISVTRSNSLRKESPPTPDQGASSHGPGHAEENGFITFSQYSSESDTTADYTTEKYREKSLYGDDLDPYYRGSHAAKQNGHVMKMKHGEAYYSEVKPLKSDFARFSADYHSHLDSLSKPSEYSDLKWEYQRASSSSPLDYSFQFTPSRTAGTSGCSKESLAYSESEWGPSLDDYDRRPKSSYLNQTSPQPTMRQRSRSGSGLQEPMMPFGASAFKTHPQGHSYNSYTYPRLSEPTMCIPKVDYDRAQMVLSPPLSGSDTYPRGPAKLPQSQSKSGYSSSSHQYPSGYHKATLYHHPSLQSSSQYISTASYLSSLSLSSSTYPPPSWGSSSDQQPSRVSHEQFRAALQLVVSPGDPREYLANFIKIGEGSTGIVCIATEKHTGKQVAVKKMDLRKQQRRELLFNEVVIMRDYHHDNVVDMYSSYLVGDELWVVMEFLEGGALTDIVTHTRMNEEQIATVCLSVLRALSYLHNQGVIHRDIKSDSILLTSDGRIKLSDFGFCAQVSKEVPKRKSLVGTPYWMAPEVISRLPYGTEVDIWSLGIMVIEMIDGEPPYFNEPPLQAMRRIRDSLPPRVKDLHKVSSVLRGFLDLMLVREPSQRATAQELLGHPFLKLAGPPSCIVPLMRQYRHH

Row | SMILES | inhibition [1] | inhibition [2] | inhibition [3] | inhibition [4] | inhibition [5] | inhibition [6] | inhibition [7] | inhibition [8] | inhibition [9] | inhibition [10]
1 | CCCN1CCCC(c2ccc(Nc3nc(Nc4cc(F)ccc4C(N)=O)c4cc[nH]c4n3)c(OC)c2)C1 (configuration not stated) | -1.5% | 7.38% | 9.12% | 2.49% | 3.33% | 4.64% | 5.56% | 1.21% | 6.67% | 2%
2 | COc1cc(Nc2nccc(-c3cnn4ncccc34)n2)cc(OC)c1 | 4.52% | -0.14% | 2.57% | -0.1% | 2.59% | 0.77% | 3.43% | -6.63% | 9.42% | -2.46%
3 | O=C1Nc2ccc(-c3cccnc3)cc2C1=Cc1cc(Br)c(O)c(Br)c1 | 36% | 6.15% | 6.31% | 2.5% | 2.17% | 4.09% | 4.77% | 0.53% | -0.35% | -0.06%
4 | Cc1ccc(O)cc1Nc1ccnc2ccc(S(C)(=O)=O)cc12 | -0.56% | 9.27% | 13.3% | 2.82% | 2.56% | 5.79% | 6.05% | 1.8% | 8.34% | -3.21%
5 | Cc1ccc2c(c1)/C(=N/Nc1ccc(S(N)(=O)=O)cc1)C(=O)N2 | 17.1% | -1.7% | 5.13% | 0.16% | -0.31% | 0.21% | -1.09% | -8.51% | – | -4.78%
6 | CS(=O)(=O)Nc1cccc(-c2ccc3c(NC(=O)C4CC4)n[nH]c3c2)c1 | 1.22% | 2.69% | 3.3% | 0.99% | 0.37% | 0.48% | 1.23% | – | – | -7.16%
7 | OCc1ccc(-c2nc(-c3ccccn3)c(-c3ccc4c(c3)OCO4)[nH]2)cc1 | -2.75% | 3.25% | 7.25% | 2.61% | 2.79% | 4.79% | 5.17% | 1.77% | 0.71% | 3.79%
8 | Cc1ccc(C(=O)NC2CC2)cc1-c1ccc2[nH]ncc2c1 | -0.24% | -0.61% | -2.6% | -3.3% | -4.55% | -4.8% | -3.91% | -4.55% | -2.43% | 1.46%
9 | ON=C1CCc2cc(-c3nc(C4CCNCC4)[nH]c3-c3ccncc3)ccc21 | -1.63% | 2.01% | 2.16% | -0.65% | -0.29% | -0.94% | -0.23% | – | – | 0.23%
10 | Cc1cc(Cl)cc2c1NC(=O)C2=NNc1ccc(S(N)(=O)=O)cc1 | -0.49% | 0.68% | 1.71% | 1.05% | 0.72% | 3.63% | 4.8% | -4.18% | -1.19% | 2.65%
11 | FC(F)(F)c1ccc(-c2nn3ncccc3c2-c2ccnc(Nc3ccc4c(c3)OCCO4)n2)cc1 | 7.92% | 4.61% | 0.84% | 1.32% | 1.42% | 3.69% | 4.75% | 6.24% | 11.3% | 9.3%
12 | CC(C)c1ccc(Nc2nccc(-c3cnn4ncccc34)n2)cc1 | 2.8% | 2.05% | 3.55% | 1.06% | 0.9% | 1.95% | 2.33% | -3.7% | 2.48% | -6.25%
13 | CCOc1nccc2c1nc(-c1nonc1N)n2CC | -0.82% | 5.11% | 2.07% | 0.86% | 1.74% | 3.24% | 4.4% | 7.54% | 6.11% | 5.85%
14 | COC(=O)Nc1nc2cc(Oc3ccc(NC(=O)Nc4cccc(Br)c4)cc3)ccc2[nH]1 | 9.97% | -0.8% | 6.23% | 0.73% | 0.39% | 2.85% | 2.59% | -1.29% | -0.7% | -5.52%
15 | CCn1c(-c2nonc2N)nc2ccc(F)cc21 | 3.36% | 12% | 11.2% | 3.1% | 3.8% | 7.78% | 6.52% | -1.6% | – | 2.06%
16 | CN(C)c1cc2c(Nc3ccc4c(cnn4Cc4ccccc4)c3)ncnc2cn1 | -0.54% | 6.36% | 6.67% | 0.73% | 0.51% | 3.07% | 3.39% | -1.52% | -2.02% | 4.32%
17 | COC(=O)c1cncc(/C=C/c2c(C)cc(O)cc2C)c1 | -1.43% | 4.61% | 0.91% | 2.48% | 0.99% | 4.48% | 4.33% | 9.23% | 2.77% | 1.5%

Row | SMILES | inhibition [1] | inhibition [2] | inhibition [3] | inhibition [4] | inhibition [5] | inhibition [6] | inhibition [7] | inhibition [8] | inhibition [9] | inhibition [10]
18 | c1ccc(Cc2nc3ccc(Nc4ncnc5ccccc45)cc3[nH]2)cc1 | -0.26% | 4.28% | 3.15% | 2.47% | 2.26% | 3.68% | 4.32% | 5.6% | 7.77% | -3.41%
19 | CC(C)c1ccc2c(c1)NC(=O)/C2=N/Nc1ccc(S(N)(=O)=O)cc1 | 0.01% | -1.3% | 3.93% | -1.91% | -1.73% | -1.11% | 0.37% | -6.19% | -0.94% | -8.22%
20 | C[C@@H](Oc1cc(-n2cnc3ccc(OC[C@@H](O)CO)cc32)sc1C(N)=O)c1ccccc1Cl | 1.05% | -2.19% | 1.45% | -2.74% | -0.42% | -2.28% | -0.49% | -7.17% | -4.24% | -7.41%
21 | COc1cc2ncn(-c3cc(OCc4ccccc4S(C)(=O)=O)c(C#N)s3)c2cc1OC | 0.22% | 6.88% | 5.61% | 0.99% | 2.17% | 4.63% | 5.52% | 3.87% | 4.97% | 4.22%
22 | NS(=O)(=O)c1ccc(NC=C2C(=O)Nc3ccc4ncsc4c32)cc1 | 78.9% | 7.91% | 8.35% | 2.5% | 4.68% | 5.33% | 6.6% | – | 5.11% | 0.36%
23 | COc1cc(/C=N/Nc2ncnc3c2cnn3C(C)C)ccc1O | 3.49% | 3.62% | 2.53% | -0.56% | -0.45% | -3.86% | 1.26% | – | 4.69% | -0.32%
24 | N#Cc1c(NC(=O)c2ccccc2F)sc2c1CCCC2 | 1.28% | -3.89% | 1.46% | -2.11% | -1.55% | -2.48% | -1.16% | -5.99% | -0.86% | 2.44%
25 | CN(C)C(=O)O[C@@H]1CN[C@@H](C#Cc2cc3ncnc(Nc4ccc(OCc5cccc(F)c5)c(Cl)c4)c3s2)C1 | 0.17% | 1.48% | 2.04% | 0.43% | -0.42% | 0.58% | -0.38% | -5.8% | – | 2.87%
26 | Nc1ccc(C#Cc2cncnc2Nc2ccc(OCc3cccc(F)c3)c(Cl)c2)cc1 | -2.17% | 0.57% | 1.46% | 0.83% | 0.22% | 3.57% | 2.79% | 0.61% | 2.79% | -4.23%
27 | NS(=O)(=O)c1cccc(Nc2cc(-c3ccc(F)cc3)n[nH]2)c1 | 0.86% | 3.94% | 8.53% | 1.36% | 1.54% | 3.88% | 4.82% | 10.3% | 11.7% | 2.82%
28 | COc1ccc2ncnc(Nc3ccc(OCc4ccccc4)cc3)c2c1 | -1.42% | 0.31% | 3.44% | -0.61% | 0.47% | 2.33% | 2.78% | -6.57% | -2.45% | -7.36%
29 | C[C@@H](Oc1cc(-n2cnc3ccc(OCC4CCN(C)CC4)cc32)sc1C(N)=O)c1ccccc1C(F)(F)F | – | -2.64% | 0.44% | -1.54% | -2.14% | -1.81% | 0.3% | -2.43% | -1.92% | 1.47%
30 | CN(c1ccc(NC(=O)Nc2ccc(OC(F)(F)F)cc2)cc1)c1ccnc(Nc2cccc(S(N)(=O)=O)c2)n1 | -3.21% | 1.61% | -0.37% | 0.53% | -1.63% | 2.32% | 0.7% | -3.24% | 1.16% | -3.33%
31 | N#Cc1cccc(Nc2nccc(-c3cnn4ncccc34)n2)c1 | 3.34% | 8.03% | 7.42% | 1.67% | 3.52% | 3.6% | 5.22% | 0.7% | 12.7% | -4.74%
32 | Nc1nccc(-c2c(-c3ccc(F)cc3)nn3cc(C(F)(F)F)ccc23)n1 | 0.4% | 0.65% | 2.14% | -2.44% | -1.84% | -0.02% | -0.21% | – | -2.91% | 3.48%
33 | Nc1nccc(-c2c(-c3ccc(F)cc3)ncn2CCCN2CCOCC2)n1 | 11.2% | 9.14% | 6.55% | 1.64% | 1.75% | 5.89% | 4.41% | – | 3.01% | -1.31%
34 | CN(C)CCCn1c(-c2nonc2N)nc2cnccc21 | -1.75% | 6.36% | 9.52% | 1.48% | 2.17% | 4.61% | 5.23% | – | -5.06% | 7.58%
